According to PubChem BioAssay:
Active and inactive are the calls of the source.

Experiments:
[1] = E. coli DRC41 culture turbidity changes, primary screen, E. coli filamentation inducer project, strain DRC41, OD650, 48 h (AID 1152);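 note: E. coli MC1000 strain DRC41 lacking acrAB efflux pump and sulA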; details: E. coli DRC41 (acrAB sulA), higher = more signal, called active from +8 up or from −8 down
[2] = small-molecule binders of probe aLefty1, primary screen, biochemical, small-molecule microarray, 635/667 nm fluorescence (AID 1153); details: higher = more signal;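 note: score merges spot fluorescence with signal-to-noise ratio from the scanned slide images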
[3] = PSAC antagonists in infected red cells, primary screen, cell-based, P. falciparum Indochina, OD700, 1 h (AID 1154); details: P. falciparum Indochina infected RBC osmotic lysis, higher = more signal, called active from +8 up or from −8 down
[4] = PSAC antagonists in infected red cells, primary screen, cell-based, P. falciparum Indochina, OD700, 2 h (AID 1155);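 note: lysis reports solute entry through the parasite surface anion channel PSAC; channel blockers reduce lysis of infected cells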; details: P. falciparum Indochina infected erythrocytes, osmotic lysis OD700; higher = more signal, called active from +8 up or from −8 down
[5] = osmotic lysis modulators in infected erythrocytes, primary screen, PSAC antagonist project, cell-based, P. falciparum Indochina, OD700, 3 h (AID 1156); details: higher = more signal, called active from +8 up or from −8 down
[6] = PSAC antagonists in infected red cells, primary screen, cell-based, P. falciparum Indochina, OD700, 18 h (AID 1157); details: P. falciparum Indochina infected erythrocytes, osmotic lysis OD700, 18 h; higher = more signal, called active from +8 up or from −8 down
[7] = modulators of S6 phosphorylation in cells, primary screen, cell-based, A549, cytoblot, luminescence, serum-stimulated (AID 1158); details: A549 phospho-S6 cytoblot, 5 h, higher = more signal;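 note: serum-stimulated A549 lung adenocarcinoma cells; signal is phosphorylated S6 detected by cytoblot immunostaining with HRP secondary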
[8] = biological target: NADPH oxidase 2 (Homo sapiens) (UniProt P04839); assay: NOX2-dependent H2O2 signal modulators, primary screen, NOX inhibitor project, cell-based, HEK293-NOX2, PMA-stimulated, Amplex Red fluorescence (AID 1159); details: 45 min, higher = more signal, called active from +8 up or from −8 down; note: test concentration not given here
[9] = biological target: NADPH oxidase 4 (Homo sapiens) (UniProt Q9NPH5); assay: NOX4-dependent H2O2 signal modulators, primary screen, NOX inhibitor project, cell-based, HEK293-NOX4, tetracycline-induced, Amplex Red fluorescence (AID 1160); details: 45 min, higher = more signal, called active from +8 up or from −8 down
[10] = biological target: NADPH oxidase 5 (Homo sapiens) (UniProt Q96PH1); assay: NOX5-dependent H2O2 signal modulators, primary screen, NOX inhibitor project, cell-based, HEK293-NOX5, Amplex Red fluorescence (AID 1161); details: HEK293-NOX5, ionomycin, 45 min, higher = more signal
[11] = A549 cell viability effects, profiling panel, calcein-AM fluorescence, 48 h, basal (AID 1162); details: higher = more signal; note: test concentration not given here
[12] = adipocyte viability effects, profiling panel, cell-based, 3T3-L1 adipocytes, calcein-AM fluorescence, 48 h, basal (AID 1163); details: 3T3-L1 adipocytes viability, higher = more signal; note: test concentration not given here
[13] = HepG2 cell viability effects, profiling panel, calcein-AM fluorescence, 48 h, basal (AID 1164); details: higher = more signal; note: test concentration not given here
[14] = MM1S cell viability effects, profiling panel, calcein-AM fluorescence, 48 h, basal (AID 1165); details: higher = more signal;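 note: viability of MM1S multiple myeloma cells under basal unstimulated conditions; test concentration not given here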
[15] = basal RPMI8226 viability, no added stimulus, profiling panel, cell-based, calcein-AM fluorescence, 48 h, PK04 Diversity Set (AID 1166); details: RPMI8226 myeloma viability, higher = more signal;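 note: cells grown under basal conditions without added stimulus; test concentration not given here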
[16] = basal HepG2 mitochondrial membrane potential changes, profiling panel, cell-based, JC-1 fluorescence, 24 h, 100 nL compound (AID 1167); details: higher = more signal; note: test concentration not given here
[17] = basal 3T3-L1 adipocyte mitochondrial potential changes, profiling panel, cell-based, JC-1 fluorescence, 3T3-L1 adipocytes, 24 h, 100 nL compound (AID 1168); details: JC-1 mitochondrial fluorescence, higher = more signal, called active from +8 up or from −8 down; note: test concentration not given here
[18] = basal RPMI8226 mitochondrial membrane potential changes, profiling panel, cell-based, JC-1 fluorescence, 24 h, 100 nL compound (AID 1169); details: RPMI8226 myeloma, JC-1 mitochondrial potential fluorescence, higher = more signal; note: test concentration not given here
[19] = basal MM1S mitochondrial membrane potential changes, profiling panel, cell-based, JC-1 fluorescence, 24 h, 100 nL compound (AID 1170); details: higher = more signal; note: test concentration not given here
[20] = A549 lung cancer cell viability effects, profiling panel, resazurin fluorescence, 24 h, PK04 Diversity Set (AID 1171); details: higher = more signal, called active from +8 up or from −8 down; note: test concentration not given here

Sequence of NADPH oxidase 4 (Homo sapiens) (Q9NPH5 whole entry, looked up): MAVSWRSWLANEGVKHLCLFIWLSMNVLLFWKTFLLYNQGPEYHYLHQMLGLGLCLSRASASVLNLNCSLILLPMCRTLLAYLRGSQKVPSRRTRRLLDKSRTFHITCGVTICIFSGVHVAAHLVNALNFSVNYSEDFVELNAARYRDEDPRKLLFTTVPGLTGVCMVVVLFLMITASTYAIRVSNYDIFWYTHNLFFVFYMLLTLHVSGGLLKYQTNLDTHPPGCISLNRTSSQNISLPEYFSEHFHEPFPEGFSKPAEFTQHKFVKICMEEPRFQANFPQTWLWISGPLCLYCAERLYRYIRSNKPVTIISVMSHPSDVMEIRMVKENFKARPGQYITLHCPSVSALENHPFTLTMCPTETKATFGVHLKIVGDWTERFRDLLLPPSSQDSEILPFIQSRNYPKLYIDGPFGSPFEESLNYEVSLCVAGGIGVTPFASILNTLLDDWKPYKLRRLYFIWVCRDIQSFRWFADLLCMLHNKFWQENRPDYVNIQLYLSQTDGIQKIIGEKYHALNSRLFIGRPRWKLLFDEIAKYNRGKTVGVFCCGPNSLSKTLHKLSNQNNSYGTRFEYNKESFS
Sequence of NADPH oxidase 2 (Homo sapiens) (P04839 whole entry, looked up): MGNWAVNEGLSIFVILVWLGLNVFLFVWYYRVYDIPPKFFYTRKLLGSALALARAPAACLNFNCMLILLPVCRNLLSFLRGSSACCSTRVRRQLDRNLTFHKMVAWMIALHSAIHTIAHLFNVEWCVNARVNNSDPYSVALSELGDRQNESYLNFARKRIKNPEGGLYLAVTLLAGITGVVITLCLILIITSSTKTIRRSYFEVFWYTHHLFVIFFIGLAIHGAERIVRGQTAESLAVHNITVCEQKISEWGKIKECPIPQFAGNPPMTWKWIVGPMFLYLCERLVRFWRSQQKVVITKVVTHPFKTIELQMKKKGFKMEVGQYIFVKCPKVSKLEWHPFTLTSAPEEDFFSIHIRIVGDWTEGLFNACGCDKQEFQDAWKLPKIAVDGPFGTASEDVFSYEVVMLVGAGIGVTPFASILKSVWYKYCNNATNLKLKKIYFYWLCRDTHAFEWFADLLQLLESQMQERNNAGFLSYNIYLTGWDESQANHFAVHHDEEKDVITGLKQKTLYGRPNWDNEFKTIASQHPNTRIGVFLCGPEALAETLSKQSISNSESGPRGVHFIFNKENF
Sequence of NADPH oxidase 5 (Homo sapiens) (Q96PH1 whole entry, looked up): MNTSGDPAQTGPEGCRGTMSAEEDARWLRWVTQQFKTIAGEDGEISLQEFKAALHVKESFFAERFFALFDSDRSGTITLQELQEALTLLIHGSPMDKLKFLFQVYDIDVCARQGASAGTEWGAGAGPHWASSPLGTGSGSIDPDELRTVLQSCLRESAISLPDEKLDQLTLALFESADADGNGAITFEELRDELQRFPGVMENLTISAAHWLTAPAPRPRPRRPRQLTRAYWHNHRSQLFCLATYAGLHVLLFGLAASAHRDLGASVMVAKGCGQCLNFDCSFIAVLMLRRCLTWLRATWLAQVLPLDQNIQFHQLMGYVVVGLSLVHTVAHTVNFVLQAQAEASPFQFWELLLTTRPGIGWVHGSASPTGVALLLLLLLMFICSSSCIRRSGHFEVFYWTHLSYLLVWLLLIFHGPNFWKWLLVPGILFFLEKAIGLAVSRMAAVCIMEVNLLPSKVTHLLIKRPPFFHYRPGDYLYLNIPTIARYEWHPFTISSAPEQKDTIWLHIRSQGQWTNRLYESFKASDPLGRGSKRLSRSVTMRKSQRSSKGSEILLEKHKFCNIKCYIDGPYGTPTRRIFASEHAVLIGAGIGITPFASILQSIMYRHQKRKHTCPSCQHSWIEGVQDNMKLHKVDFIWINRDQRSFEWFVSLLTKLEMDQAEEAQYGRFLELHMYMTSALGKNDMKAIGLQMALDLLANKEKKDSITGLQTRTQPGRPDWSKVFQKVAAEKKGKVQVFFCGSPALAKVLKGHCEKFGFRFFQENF

Compound | z-score [1] | composite z-score [2] | z-score [3] | z-score [4] | z-score [5] | z-score [6] | z-score [7] | z-score [8] | z-score [9] | z-score [10] | z-score [11] | z-score [12] | z-score [13] | z-score [14] | z-score [15] | z-score [16] | z-score [17] | z-score [18] | z-score [19] | z-score [20]
CN(C)CCCC[C@@H]1NC(=O)[C@H]2C[C@@H](C(=O)NCCCCCCNC(=O)CS)[C@@H](c3cccc(OCCO)c3)N2C1=O | -0.175 (inactive) | -0.139 | 2.29 (inactive) | 0.677 (inactive) | 1.26 (inactive) | 0.228 (inactive) | -0.617 | 1.07 (inactive) | 0.981 (inactive) | 0.992 | -0.234 | -0.288 | -0.384 | -0.315 | -0.357 | -1.27 | -0.0363 (inactive) | 0.503 | -0.177 | 0.0246 (inactive)
COCCOC(=O)N1C(=O)[C@@]2(c3cc(C#CCC(C(=O)OC)C(=O)OC)ccc31)[C@H](C(=O)N1CCc3cc(OC)c(OC)cc3C1)[C@H]1C(=O)O[C@H](c3ccccc3)[C@H](c3ccccc3)N1[C@@H]2c1ccccc1OCCO | 1.25 (inactive) | -0.314 | 2.96 (inactive) | 1.42 (inactive) | 0.358 (inactive) | 0.265 (inactive) | -0.0797 | 1.48 (inactive) | 1.57 (inactive) | 0.966 | 0.184 | 0.964 | -0.717 | -2.22 | -0.619 | 0.543 | 1.14 (inactive) | -0.946 | -1.05 | 0.853 (inactive)
CCCCC=C[C@@H](NC(=O)C(C)(C)C)c1ccccc1 | -2.16 (inactive) | 0.181 | 2.28 (inactive) | 1.43 (inactive) | -1.46 (inactive) | 1.45 (inactive) | -0.553 | -0.312 (inactive) | -2.16 (inactive) | 1.63 | -2.66 | -0.688 | -5.19 | -3.26 | -4.72 | -4.78 | -0.576 (inactive) | -0.895 | -2.82 | -0.938 (inactive)
CC(C)N1C(=O)[C@@]2(Cc3ccccc31)c1ccccc1C(=O)N(Cc1ccccc1)[C@H]2c1ccc(CO)cc1 | 0.882 (inactive) | -0.211 | 0.117 (inactive) | 0.945 (inactive) | 0.146 (inactive) | 0.328 (inactive) | -0.274 | -1.11 (inactive) | -0.462 (inactive) | -0.601 | -0.128 | 0.0609 | -0.112 | -0.436 | -0.617 | -0.0756 | -0.0814 (inactive) | 0.122 | 0.687 | 0.247 (inactive)
COc1ccc([Si](C)(C)[C@H]2[C@H](CC(=O)N3CCC[C@H]3CO)O[C@@]3(C(=O)N(C)c4ccccc43)[C@@H]2C)cc1 | -0.716 (inactive) | -0.0143 | 0.577 (inactive) | 0.225 (inactive) | -0.0347 (inactive) | 0.423 (inactive) | -0.0454 | 1.4 (inactive) | 1.46 (inactive) | 1.86 | 0.183 | -0.522 | 0.233 | 0.0008 | 0.143 | -1.03 | -0.223 (inactive) | 0.812 | -0.265 | -0.394 (inactive)
CC(C)(C)OC(=O)N1[C@@H](C=C(Br)Br)COC1(C)C | 1.98 (inactive) | -0.147 | -0.794 (inactive) | -1.16 (inactive) | -0.884 (inactive) | -1.66 (inactive) | 0.855 | 2.82 (inactive) | 0.4 (inactive) | -0.152 | 0.4 | 0.46 | 1.32 | -0.255 | -0.639 | 0.175 | 1.2 (inactive) | -0.187 | 0.548 | -1.4 (inactive)
COc1ccc(C(=O)Nc2ccc(CN3C(=O)[C@]4(O[C@H](CC(=O)N(CCO)Cc5ccccc5)[C@@H]([Si](C)(C)c5ccc(OC)cc5)[C@@H]4C)c4ccccc43)cc2)cc1 | 0.863 (inactive) | -0.142 | 4.94 (inactive) | 1.89 (inactive) | 0.439 (inactive) | 1.02 (inactive) | 0.383 | 0.658 (inactive) | 0.801 (inactive) | 3.23 | -0.937 | 1.19 | -1.52 | -1.92 | -2.73 | 0.353 | 0.324 (inactive) | -1.02 | -0.692 | -2.04 (inactive)
O=C1O[C@H](c2ccccc2)[C@H](c2ccccc2)N2[C@H]1[C@@H](C(=O)N1CCN(c3ncccn3)CC1)[C@]1(C(=O)Nc3ccc(C#CC4(O)CCCCCC4)cc31)[C@H]2c1ccc(O)cc1 | 2.51 (inactive) | 0.0903 | 0.36 (inactive) | 0.88 (inactive) | 1.09 (inactive) | 0.566 (inactive) | 1.37 | 1.24 (inactive) | 0.663 (inactive) | 1.22 | 1.84 | 0.783 | 1.58 | 0.0827 | -0.153 | -0.553 | -0.166 (inactive) | -0.259 | 0.18 | 1.17 (inactive)
C=C(C(=O)CC[C@H](OC(=O)c1ccccc1-c1ccccc1C(=O)O)c1ccc(OCCO)cc1)C(C)C | -0.0716 (inactive) | 0.235 | 11.6 (active) | 1.77 (inactive) | 2.09 (inactive) | 0.92 (inactive) | -0.154 | 0.357 (inactive) | -0.446 (inactive) | -2.12 | -0.535 | 0.484 | -0.659 | -1.43 | -1.48 | 0.17 | 0.447 (inactive) | 0.0683 | -0.0663 | 0.393 (inactive)
